Mean cell size and cell count data for 10 compounds are collected here from the supplement of paper PMC4709259.

Counter-ions that a name gives are not always drawn. ± gives the standard deviation.

The subject of the first experiment is Jurkat. The experiment is described as follows: mean cell size (FSC-A) relative to DMSO control (fraction of control); higher = larger cells. The following applies: 48 h. An outline of the steps: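 Jurkat cells at 600 cells/µl were incubated for 1 h and then treated for 48h with the Enzo Screen-Well FDA Approved Drug Library v2.0 at 25µM, with DMSO at 0.9% (v/v) final. Compounds that reduced counts below 20% of controls were retested in 10-fold dilutions down to 25nM. Cell count and mean cell size, taken as forward scatter area, were measured by flow cytometry relative to solvent-only controls. Each plate carried 6-12 controls, and values are means of 3 biological replicates.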
The compound `COc1c2occc2cc2ccc(=O)oc12` [Methoxsalen (Xanthotoxin)] (concentration: 25 µM) gave a mean cell size of 1.04 ± 0.019.

Consider `COc1cc(C)c(/C=C/C(C)=C/C=C/C(C)=C/C(=O)O)c(C)c1C` [Acitretin] (concentration: 25 µM), for which the mean cell size was 0.883 ± 0.021. `CCN(CC)C(=O)C1(c2ccccc2)CC1CN` (stereo not given) [Milnacipran·HCl] (concentration: 25 µM): the mean cell size worked out at 0.977 ± 0.032.

A further experiment relates to Jurkat. In words: cell count relative to DMSO control (fraction of control); higher = more cells (less growth inhibition). The note with it: 48 h.
In turn, `CNCCC(Oc1ccc(C(F)(F)F)cc1)c1ccccc1` (stereo not given) [Fluoxetine·HCl] (concentration: 25 µM) showed a cell count of 0.68 ± 0.14. Compound `CC(CN(C)C)CN1c2ccccc2CCc2ccccc21` (stereo not given) [Trimipramine Maleate] (concentration: 25 µM) gave a cell count of 0.834 ± 0.056. Consider `Nc1nc(NC2CC2)c2ncn([C@H]3C=C[C@@H](CO)C3)c2n1` [Abacavir Sulfate] (concentration: 25 µM), for which the cell count was 0.858 ± 0.15. On the same count and under the same terms, for `Nc1c2c(nc3ccccc13)CCCC2` [Tacrine·HCl] (concentration: 25 µM) the value was 0.854 ± 0.017.

Take `COc1cc2nc(N3CCN(C(=O)C4COc5ccccc5O4)CC3)nc(N)c2cc1OC` (stereo not given) [Doxazosin Mesylate] (concentration: 2.5 µM): the cell count amounted to 0.79 ± 0.13.

Compound `C[C@@H]1C/C=C/C=C/C=C/C=C/[C@H](O[C@@H]2O[C@H](C)[C@@H](O)[C@H](N)[C@@H]2O)C[C@@H]2O[C@](O)(C[C@@H](O)C[C@H]3O[C@@H]3/C=C/C(=O)O1)C[C@H](O)[C@H]2C(=O)O` [Natamycin] (concentration: 25 µM) gave a cell count of 1.01 ± 0.096.

As to `CCC(=O)O[C@]1(C(=O)SCF)[C@H](C)C[C@H]2[C@@H]3C[C@H](F)C4=CC(=O)C=C[C@]4(C)[C@@]3(F)[C@@H](O)C[C@@]21C` [Fluticasone Propionate] (concentration: 25 µM), the cell count turned out to be 1.06 ± 0.053.
